Hits are enriched below; roughly 2.7% of the tested compounds scored in any of these assays.
ATXN2 expr inh – Primary qHTS for Inhibitors of ATXN expression | Potency, µM (series often up to 57 µM), for the others: at the highest dose activity change, negative = inhibition, most hits filed as inhibitors | HEK-293 ATXN2-luciferase reporter, luminescence, 24 h | 0.72% of 360,000 active; further: on the % scale 0 is the no-effect control and ±100 the full control effect; nearly all actives have a fitted effect of over 55% in size
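ATXN2-luciferase reporter cells (luciferase flanked by upstream and downstream ATXN2 gene portions) were treated 24 h at 37 °C with compounds at up to 57 uM. SteadyGlo luminescence gave expression; GF-AFC fluorescence gave viability.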
TGFb SMAD3 inh – qHTS for Inhibitors of TGF-b; HepG2 CAGA-GFP TGF-b/SMAD3 reporter, GFP fluorescence, 18 h; TGF-beta stimulated, 500 pg/mL final; Potency, µM (top dose mostly 46.1 µM), for inactives: top-dose activity, negative = inhibition, hits mostly inhibitors; 1.2% of 410,000 active; further: on the % scale 0 is the no-effect control and ±100 the full control effect; nearly all actives have a fitted effect of over 65% in size
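First, reporter cells (HEPG2 CAGA-GFP) rested 2 h at 37 degrees C. Next, compounds were pinned in and TGF-beta added to 500 pg/mL final. After 18 h, GFP was imaged per cell and summed per well.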
HepG2 tox – qHTS for Inhibitors of TGF-b: Cytotox Counterscreen. HepG2 CAGA-GFP viability, ATP luminescence, 18 h. AID 588856, 2011. 0.76% of 410,000 active. Potency, µM (series often up to 46.1 µM), for inactives: top-dose activity change, negative = cytotoxicity, usual class: cytotoxic
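HepG2 CAGA-GFP cells (1000/well, DMEM with 1% FBS) received compound, then TGF-beta at 500 pg/mL final, and were incubated 18 hours at 37 degrees C. Viability was read by CellTiter-Glo luminescence. Media-only wells were set as complete cell-killing and DMSO as no toxicity.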
ATXN viability – Viability Counterscreen for Primary qHTS for Inhibitors of ATXN expression; 0.49% of 400,000 active; Potency, µM (titrated, usually from 56.7 µM), hits mostly cytotoxic; S2 cells (HEK-293 line with an ATXN2-luciferase reporter) viability, CellTiter-Fluor protease fluorescence, 24 h; further: nearly all actives have a fitted effect of over 40% in size
12-LOX inh – Primary qHTS assay for inhibitors of human arachidonate 12S-lipoxygenase (ALOX12): Round 2; Polyunsaturated fatty acid lipoxygenase ALOX12 (Homo sapiens), P18054; Potency, µM (top dose mostly 108 µM), for inactives: at the top dose activity change, negative = inhibition, actives largely listed as inhibitors; 1.1% of 580,000 active; purified 12hLO, xylenol orange hydroperoxide absorbance; further: on the % scale 0 is the no-effect control and ±100 the full control effect
Target sequence (P18054 whole entry, looked up): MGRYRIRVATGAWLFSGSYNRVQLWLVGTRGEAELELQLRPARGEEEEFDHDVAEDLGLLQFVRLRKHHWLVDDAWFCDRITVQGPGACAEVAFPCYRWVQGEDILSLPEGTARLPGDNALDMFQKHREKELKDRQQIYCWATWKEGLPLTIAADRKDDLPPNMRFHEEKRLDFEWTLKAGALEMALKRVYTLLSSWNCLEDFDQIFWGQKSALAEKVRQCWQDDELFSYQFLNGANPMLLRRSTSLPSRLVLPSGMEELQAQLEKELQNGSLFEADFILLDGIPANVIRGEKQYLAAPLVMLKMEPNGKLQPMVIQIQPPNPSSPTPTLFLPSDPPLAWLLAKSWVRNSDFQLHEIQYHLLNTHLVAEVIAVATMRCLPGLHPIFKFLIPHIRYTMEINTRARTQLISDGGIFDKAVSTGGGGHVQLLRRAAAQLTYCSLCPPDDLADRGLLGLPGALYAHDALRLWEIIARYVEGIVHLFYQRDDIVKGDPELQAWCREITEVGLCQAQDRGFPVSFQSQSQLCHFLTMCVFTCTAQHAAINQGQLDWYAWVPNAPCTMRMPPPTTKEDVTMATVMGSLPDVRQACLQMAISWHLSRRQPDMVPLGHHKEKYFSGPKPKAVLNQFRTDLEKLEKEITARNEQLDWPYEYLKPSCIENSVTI
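Hydroperoxide product was detected by ferrous iron/xylenol orange as the 573 to 405 nm absorbance ratio. Arachidonic acid at 40 uM (final) was turned over for 30 min at room temperature by 150 nM human 12hLO, pH 7.0 Hepes buffer, after 15 min compound preincubation.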
* marks the source's active call; other numbers are inactive results; i = inactive; ? = inconclusive; · = no result given; ! = not active in a repeat; [ ] = dose if it differs, or a comment. The call rests on the fitted dose curve; in most records, active means well fitted curve in the direction sought with a large enough effect; inconclusive means small, poorly fitted or top-dose-only effect, or another doubt; inactive means no such curve, though single readings can be large; an effect the other way counts as inactive or inconclusive. Potency means the concentration at half of the fitted maximal effect.

SMILES	ATXN2 expr inh	TGFb SMAD3 inh	HepG2 tox	ATXN viability	12-LOX inh
Clc1ccc2c(NCCNC3CCCCC3)ccnc2c1	2.24µM*	?	12.6µM*	·	?
S=C(NC1CCCCC1)c1ccccc1	·	·	·	·	31.6µM*
S=C(NCc1ccco1)Nc1ccc(Cl)c(Cl)c1	?	?	-39.8%	i	28.2µM*
Cc1ccc(C(=O)COC(=O)c2cc3ccccc3oc2=O)cc1	·	·	·	·	-3.2%
N#CC(C(=O)CCc1ccccc1)C(=O)Nc1ccccc1Cl (stereo not given)	·	·	·	·	-0.5%
C=C1C(=O)[C@@]23[C@H](O)C[C@@H]4C(C)(C)CC[C@H](O)[C@@]4(C)[C@@H]2CC[C@@H]1[C@H]3O	?	0.891µM*	8.91µM*	7.94µM*	18.2%
O=c1[nH]c2ccccc2c(O)c1SCCO	22.6%	-12.9%	-4.2%	i	?
Cc1ccccc1C(=O)N1CCN(c2ccc(NC(=S)NC(=O)c3cccs3)cc2)CC1	·	?	-12.2%	?	35.5µM*
CCc1sc(C(=O)Nc2cccnc2)cc1Br	-4.7%	-3.4%	-8.2%	i	25.1µM*
O=[N+]([O-])c1ccc(S(=O)Cc2ccccc2)c([N+](=O)[O-])c1 (stereo not given)	?	7.94µM*	-114.7%	21.2µM*	?
COc1cc(Nc2c3c(nc4ccccc24)CCC3)cc(OC)c1OC	9.2%	?	-28.8%	?	21.6%
COC(=O)C1=C(C)N(Cc2ccccc2)C(=NCc2ccccc2)N[C@H]1c1cccc(C(F)(F)F)c1	?	?	14.1µM*	·	·
O=C(N/N=C/c1ccc(-c2ccc(Cl)c(C(=O)O)c2)o1)c1cc2c(ccc3ccccc32)o1	1.8%	-0.1%	-16.2%	i	39.8µM*
CCCCCCOc1ccc(/C=C/C(=O)Nc2sc3c(c2C(=O)OC)CCC3)cc1OC	?	7.94µM*	-102.1%	14.1µM*	-13.2%
CCOCCCn1c(-c2ccc(Cl)cc2)n[nH]c1=S	-5.9%	-1.4%	-3.8%	i	?
Cc1oc(-c2cccc(Cl)c2)nc1CS(=O)(=O)CC(=O)NC(C)CCc1ccccc1 (stereo not given)	?	10µM*	-34.4%	?	?
CCOc1ccccc1NC(=O)C1CCCN1S(=O)(=O)c1ccc2nc(-c3ccccc3)[nH]c2c1 (stereo not given)	·	11.2µM*	-27.5%	·	-4.1%
COc1c(CC=C(C)C)cc(C2CC(=O)c3c(O)cc(O)cc3O2)c(CC=C(C)C)c1O (stereo not given)	?	?	-110.8%	?	·
Cc1nc2cc(NC(=O)COc3ccc(C#N)cc3)ccc2o1	·	·	·	·	-22.5%
CN1CCN(c2ccccc2NC(=O)C(Cc2ccccc2)n2cccc2)CC1 (stereo not given)	0.0%	-4.5%	-34.1%	29.9µM*	3.0%
COc1cccc(-c2nc3cc(NC(=O)c4ccc(C)c([N+](=O)[O-])c4)ccc3o2)c1	·	·	·	·	44.7µM*
Cc1cccc(NC(=O)Cc2nc(-c3cc(C)n(-c4cc(C)on4)c3C)cs2)c1	·	·	·	·	-26.1%
COC/C=C/C1=CC2=CC(=O)C(C)(OC(=O)c3cnc4ccccc4n3)C(=O)C2=CN1Cc1ccc(OC)cc1 (stereo not given)	-13.8%	?	-4.0%	?	?
Cc1cccc(C)c1OCC(=O)Nc1ccc2oc(C(F)(F)F)nc2c1	·	·	·	·	5.8%
CCOc1cc(/C=N/N=C(N)N)ccc1OCc1ccc(Cl)cc1	?	?	-95.1%	31.6µM*	?
SMILES	ATXN2 expr inh	TGFb SMAD3 inh	HepG2 tox	ATXN viability	12-LOX inh
CC(=O)NCc1ccc(-c2csc(Nc3cccc(C(F)(F)F)c3)n2)o1	·	·	·	·	10µM*
Cc1ccc(Nc2nc3ccccc3c3nnc(C)n23)cc1Cl	·	0.0%	-11.5%	·	-1.8%
O=C(c1cnc(Cc2c[nH]c3ccccc23)c(I)c1)N1CCN(Cc2ccccc2)CC1	·	·	·	·	-7.6%
O=C1c2c(nc(COc3cccc(C(F)(F)F)c3)n2Cc2ccccc2)NCCN1CC1CC1	·	·	·	·	49.4%
COc1ccc(NC(=O)/C(Cl)=C(/Cl)S(=O)(=O)Cc2ccccc2)cn1	12.6µM*	?	6.31µM*	14.1µM*	?
O=[N+]([O-])c1cc(C(F)(F)F)cc([N+](=O)[O-])c1NCCNC(=S)Nc1ccc(Cl)c(Cl)c1	?	11.2µM*	11.2µM*	·	?
N#C/C(=C\c1ccc(OCc2ccccc2)cc1)c1ccccc1	·	·	·	·	5.4%
Fc1ccc(-c2cnc(COc3ccc(-c4nnco4)cc3)o2)cc1	·	·	·	·	-23.1%
CCn1c(C)c2c([n+]1CC)CC(C)(C)CC2=O	-7.5%	-25.4%	-9.8%	i	12.6µM*
CC(C)Nc1nc(NCCOc2ccccc2Cl)c2sc(-c3ccccc3)cc2n1	?	?	14.1µM*	?	?
COc1ccc(Cl)cc1NS(=O)(=O)c1ccc(N2C(=O)C(C)CS2(=O)=O)cc1 (stereo not given)	·	·	·	·	-44.2%
CC(=NNC(=S)N1CCCCC1)c1cccc(C)n1	?	0.355µM*	-52.7%	?	-23.5%
CCOC(=O)C1=C(Cc2ccc(Cl)cc2)C(=O)c2ccccc2C1=O	20µM*	?	11.2µM*	·	·
CCCCCn1c(COc2ccccc2Cl)n[nH]c1=S	·	·	·	·	28.2µM*
Cc1cnc(CC2CCN(C(=O)N(C)C)C2)n1Cc1ccccc1 (stereo not given)	·	·	·	·	16.5%
O=C(NCCCc1nc2ccccc2n1Cc1ccc(Cl)cc1)C1CCCCC1	?	10µM*	-29.6%	?	-13.2%
N#CC(C#N)=C1C=C(c2ccccc2)OC2=C1CCCC2	·	·	·	·	5.2%
O=C(CCS(=O)(=O)c1ccc(Br)s1)Nc1cc(C(F)(F)F)cc(C(F)(F)F)c1	?	?	15.8µM*	?	?
Cc1cccc2sc(=S)[nH]c12	-33.5%	?	-22.9%	?	31.6µM*
Cc1nc2cc(NC(=O)c3ccccc3Cl)ccc2o1	·	·	·	·	-1.1%
Cc1ccc(NC(=O)CCC(=O)N/N=C/c2ccc(O)cc2O)cc1	-16.4%	0.0%	-18.0%	i	?
CC(C)N1C(=O)Cc2ccccc2C1C(=O)NCc1cccc(F)c1 (stereo not given)	·	·	·	·	10.2%
CCN1C(=O)/C(=C\c2nc3ccccc3c(=O)n2CC)c2ccccc21	-14.1%[11.3 µM]	0.4%	-12.1%	i	-15.1%
C[C@@H](O)CCCCn1c(=O)c2c(ncn2C)n(C)c1=O	·	·	·	·	0.6%

Compound activity (PubChem BioAssay)
